Screens from PubChem BioAssay.
In the library only some 3.4% were active in any assay of this set; here they are far more common.
KLK7 zymogen act: proKLK7 zymogen activators, primary screen, biochemical, fluorescence intensity | Kallikrein-7 (Homo sapiens), P49862 | purified proKLK7, EDANS-DABCYL substrate fluorescence; 100% is mature enzyme control, 0% vehicle | activation, % at 7 µM | hit rate 0.9% among 370,000;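 active = activation above the mean of all tested compounds plus 3 SD, computed per campaign excluding outliers beyond control limits, cut at about 13% in these data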
ADAM17 inh: ADAM17 inhibitors, primary screen, biochemical, QFRET | hit rate 0.83% among 370,000 | recombinant ADAM17, EDANS/DABCYL FRET peptide cleavage | Disintegrin and metalloproteinase domain-containing protein 17 (Homo sapiens), P78536 | inhibition, % at 6.95 µM;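 active = inhibition above the mean of compounds lying between control limits plus 3 SD, set per campaign, cut at about 8.5% in these data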;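 also: 0% = DMSO-only wells as the low control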
HGIII-sPLA2 inh: human group III sPLA2 inhibitors, primary screen, biochemical, QFRET, BODIPY PC-A2 liposome substrate; Group 3 secretory phospholipase A2 (Homo sapiens), Q9NZ20; QFRET BODIPY PC-A2 liposome hydrolysis, fluorescence; inhibition, % at 12.2 µM; hit rate 0.56% among 370,000; AID 743126, 2013;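 active = inhibition above mean plus 3 SD of compounds lying within the high and low control bounds, cut at about 19% in these data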;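 also: 0% = median of test compound wells and 100% = no enzyme DMSO wells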
PLCb3 inh: human PLC-beta3 inhibitors, primary screen, biochemical, fluorescence; Purified PLC-beta3, fluorogenic substrate; inhibition, % at 12.2 µM; hit rate 0.18% among 370,000; AID 720704, 2013; in the data active = inhibition above about 11%;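 also: 0% = median of compound wells on plate and 100% = full blocker control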
ADAM10 inh: human ADAM10 inhibitors, primary screen, biochemical, QFRET, HTS | hit rate 0.62% among 370,000 | Disintegrin and metalloproteinase domain-containing protein 10 (Homo sapiens), O14672 | inhibition, % at 7 µM | AID 720582, 2013 | recombinant ADAM10, EDANS/DABCYL FRET peptide cleavage, 3 h;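 active = inhibition above a per-campaign cutoff equal to the mean of compounds falling between control-based bounds plus 3 SD, cut at about 20% in these data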;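 also: 0% = DMSO wells while the 100% control is not disclosed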
Target sequence (O14672 214-748 limits assumed): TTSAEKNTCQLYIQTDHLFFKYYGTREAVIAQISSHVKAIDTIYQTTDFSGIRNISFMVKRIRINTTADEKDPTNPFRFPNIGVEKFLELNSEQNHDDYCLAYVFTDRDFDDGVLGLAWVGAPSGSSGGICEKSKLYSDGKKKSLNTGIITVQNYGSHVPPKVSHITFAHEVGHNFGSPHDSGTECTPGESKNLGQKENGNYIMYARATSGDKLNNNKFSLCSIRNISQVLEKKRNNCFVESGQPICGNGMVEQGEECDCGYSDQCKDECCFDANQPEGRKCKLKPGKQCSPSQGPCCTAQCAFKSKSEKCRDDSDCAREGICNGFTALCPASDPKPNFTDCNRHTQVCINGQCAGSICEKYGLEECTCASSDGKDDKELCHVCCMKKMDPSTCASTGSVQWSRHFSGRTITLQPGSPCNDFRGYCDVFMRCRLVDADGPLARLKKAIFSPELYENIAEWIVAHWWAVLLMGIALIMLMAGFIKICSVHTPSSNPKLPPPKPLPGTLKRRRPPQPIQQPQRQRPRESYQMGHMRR
PLC-gamma1 inh: PLC-gamma1 enzyme inhibitors, primary screen, biochemical, fluorescence, purified enzyme. fluorogenic substrate. inhibition, % at 12.2 µM. hit rate 0.84% among 370,000. AID 720700, 2013
ADAM10 counter: ADAM10 inhibitors, counter-screen for ADAM17 exosite inhibitor project, biochemical, FRET, human ADAM10; shares compounds with ADAM17 inh; recombinant ADAM10, EDANS/DABCYL FRET peptide cleavage, 3 h; inhibition, % at 6.95 µM; hit rate 47% among 2,900; AID 743256, 2014;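 active = mean inhibition over the triplicate runs exceeds the activity threshold set in the earlier primary screen, cut at about 20% in these data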;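 also: 0% = DMSO wells and 100% = marimastat wells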
ADAM17 confirm: ADAM17 inhibitors, hit retest, confirmation, biochemical, QFRET peptide cleavage; shares compounds with ADAM17 inh; recombinant ADAM17, EDANS/DABCYL QFRET peptide cleavage; inhibition, % at 6.95 µM; hit rate 65% among 2,900; AID 743257, 2014;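 active = mean inhibition across replicates above the hit cutoff set in the primary screen, cut at about 8.5% in these data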;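 also: 0% = DMSO wells and 100% = marimastat wells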
PLCgamma1 ctr: PLC-gamma1 enzyme inhibitors, counter-screen for PLC-beta3 inhibitor project, biochemical, fluorescence; shares compounds with PLC-gamma1 inh; purified PLC-gamma1, fluorogenic substrate; inhibition, % at 12.3 µM; hit rate 3.1% among 3,300
PLCbeta3 conf: PLC-beta3 inhibitor confirmation, biochemical, fluorescence, purified enzyme. fluorogenic substrate fluorescence. inhibition, % at 12.3 µM. hit rate 1% among 3,300. AID 743261, 2014. shares compounds with PLC-gamma1 inh; in the data active = inhibition above about 11%
An asterisk follows results filed as active; . = not tested or not shown. Rule as the data show it, unless noted: active = inhibition above about 9.5%; inactive = the rest.

SMILES	KLK7 zymogen act	ADAM17 inh	HGIII-sPLA2 inh	PLCb3 inh	ADAM10 inh	PLC-gamma1 inh	ADAM10 counter	ADAM17 confirm	PLCgamma1 ctr	PLCbeta3 conf
CCN(CC)S(=O)(=O)c1ccc(C(=O)OCn2nnc3ccccc3c2=O)cc1	0	10*	-20	17*	12	7	7	5	-2	-1
O=C(c1ccccc1Cl)N1N=C(c2cccs2)CC1c1cccc(O)c1 (configuration not stated)	1	9.0*	-18	-5	11	1	3	3	.	.
Cc1ccccc1CC(=O)Nc1ccc2c(C)cc(=O)oc2c1	2	-101	-1	-42	-306	-36	.	.	.	.
O=C(CSCc1ccc(Br)cc1)Nc1ccc(S(=O)(=O)N2CCOCC2)cc1	0	-3	-7	4	-3	0	.	.	.	.
Cc1nc2ccccc2n1Cc1ccc(Cl)cc1	1	-1	6	-5	-4	0	.	.	.	.
CCCC(=O)OC12CCCN(C1)/C(=C/c1cccc(Cl)c1)C2 (configuration not stated)	0	-2	2	1	-8	0	.	.	.	.
O=S(=O)(Cc1ccc(Cl)cc1)C1CCCCC1O (configuration not stated)	0	11*	-5	5	7	11*	-11	-3	-4	-1
COc1cc(C)c(C)cc1S(=O)(=O)N1CCN(Cc2ccc3c(c2)OCO3)CC1	0	8.8*	-22	11*	8	10*	23*	9.3*	-4	-1
CC(C)CCNC(=O)c1cc(-c2cccs2)nc2ccccc12	-11	-179	3	-206	-407	-139	.	.	.	.
C=CCN1C(=O)[C@@H](CC(=O)NCCCN2CCCC2=O)[C@]2(C(=O)OCC)CCCCC/C=C/12	1	-1	-2	0	-1	-4	.	.	.	.
O=C(NCc1ccccc1)C1=C[C@H](c2ccc(C(F)(F)F)cc2)C[C@H](OCc2ccc(CO)cc2)O1	1	14*	-1	14*	17	7	19	7	-11	-10
COC(=O)[C@]12C[C@H](CC(=O)NCCCN3CCCC3=O)C(=O)N(CCc3ccc(OC)c(OC)c3)C1=C[C@H](C1CCCC1)O[C@@H]2C	0	0	0	2	2	-1	.	.	.	.
Cc1ccc2c(c1)S/C(=C\c1cccc[n+]1C)N2CCO	0	-2	2	-6	8	1	.	.	.	.
CCOC(=O)C1=C(C)NC2=C(C(=O)CCC2)C1c1ccc(O)c(OCC)c1 (configuration not stated)	1	-5	-1	-6	-10	-7	.	.	.	.
COc1cccc(/C=C2\CC3(OC(=O)c4ccco4)CCCN2C3)c1 (configuration not stated)	-1	0	0	-4	2	1	.	.	.	.
CCN(CC(=O)Nc1ccc(NC(C)=O)cc1)C(=O)C1CC(=O)N(CCc2ccc(OC)c(OC)c2)C1 (configuration not stated)	0	-2	7	-6	-6	2	.	.	.	.
COc1ccc(S[C@@H](CCN2CC[C@H](C)CCC2=O)c2ccccc2)cc1	0	14*	-9	7	15	9.7*	16	11*	-6	-3
Cc1ccc(N(C)S(=O)(=O)c2cccc(C(=O)N3CCN(Cc4ccccc4)CC3)c2)cc1	1	9.3*	-20	-4	16	11*	12	6	2	2
C#CCN(C(=O)c1cc(COc2ccc(C)c(C)c2)on1)C1CCCCC1	1	2	-5	-8	9	0	.	.	.	.
COC(=O)[C@]12C[C@H](CC(=O)NCC34CC5CC(CC(C5)C3)C4)C(=O)N(CCc3ccc(OC)c(OC)c3)C1=C[C@H](C(C)(C)C)O[C@@H]2C	0	6	-17	5	16	-1	.	.	.	.
Nc1ccn([C@@H]2O[C@H](C(=O)N[C@H](Cc3ccccc3)C(=O)Nc3ccc4scnc4c3)[C@@H](O)[C@H]2O)c(=O)n1	0	-7	10	0	-10	2	.	.	.	.
CCCCOP(=O)(OCCCC)C(O)c1ccc(Br)cc1 (configuration not stated)	0	11*	5	6	11	-21	-6	0	.	.
Cc1ccc(CN(C)C(=O)CN2C(=O)NC(c3ccccc3)(c3ccccc3)C2=O)c(C)c1	0	9.1*	-11	-1	8	11*	31*	13*	3	-5
CCOC(=O)CSC1=C(C#N)C(c2ccc(F)cc2)C(C(C)=O)=C(C)N1 (configuration not stated)	1	9.9*	-1	2	13	-1	-13	0	.	.
N#Cc1ccc(C23CC4(C2)[C@H](CN(Cc2ccc(-c5ccccc5)cc2)[C@@H]4c2ccccc2)C3c2ccc(Cl)nc2)cc1 (some centres not stated)	-1	13*	5	3	18	13*	-1	4	-10	-15
O=C(NCC1CCCO1)c1cnn2c1NC(c1ccccc1)CC2C(F)(F)F (configuration not stated)	0	11*	-3	10	7	12*	-6	-1	-8	-7
C/C(=N/NC(=O)c1ccco1)c1ccc(NC(=O)c2ccc(Br)o2)cc1	-1	3	3	-3	10	2	.	.	.	.
COc1cc(N/C(=C\C(=O)c2ccccc2)c2ccccc2)ccc1Cl	1	-1	4	1	-4	-1	.	.	.	.
